A selection: hits, their analogues and other compounds. The true share with any hit is near 2.5%.
PRMT1 inh: PRMT1 methyltransferase inhibitors, primary screen, biochemical, fluorescence polarization; AID 652257, 2013; inhibition, % at 2.79 µM; 370,000 tested, 1.3% active; recombinant PRMT1, activity-based probe fluorescence polarization; Protein arginine N-methyltransferase 1 (Homo sapiens), Q99873;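 active means inhibition above about 21% made by adding two undisclosed values, limit read from the data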
UHRF1 MBD2 ctr: UHRF1 methylated DNA binding inhibitors, primary screen, counter-screen for MBD2 inhibitor project, biochemical, TR-FRET, human UHRF1, single concentration; AID 687016, 2013; E3 ubiquitin-protein ligase UHRF1 (Homo sapiens), Q96T88; inhibition, % at 4.4 µM; 370,000 tested, 0.75% active; UHRF1 binding to methylated oligo; in the data active means inhibition above about 21%;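 further: UHRF1 SRA domain binding a hemimethylated CpG hairpin DNA probe; 0% = median of test compound wells and 100% = reference inhibitor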
Target sequence (Q96T88 whole entry, looked up, the tested form may be a part): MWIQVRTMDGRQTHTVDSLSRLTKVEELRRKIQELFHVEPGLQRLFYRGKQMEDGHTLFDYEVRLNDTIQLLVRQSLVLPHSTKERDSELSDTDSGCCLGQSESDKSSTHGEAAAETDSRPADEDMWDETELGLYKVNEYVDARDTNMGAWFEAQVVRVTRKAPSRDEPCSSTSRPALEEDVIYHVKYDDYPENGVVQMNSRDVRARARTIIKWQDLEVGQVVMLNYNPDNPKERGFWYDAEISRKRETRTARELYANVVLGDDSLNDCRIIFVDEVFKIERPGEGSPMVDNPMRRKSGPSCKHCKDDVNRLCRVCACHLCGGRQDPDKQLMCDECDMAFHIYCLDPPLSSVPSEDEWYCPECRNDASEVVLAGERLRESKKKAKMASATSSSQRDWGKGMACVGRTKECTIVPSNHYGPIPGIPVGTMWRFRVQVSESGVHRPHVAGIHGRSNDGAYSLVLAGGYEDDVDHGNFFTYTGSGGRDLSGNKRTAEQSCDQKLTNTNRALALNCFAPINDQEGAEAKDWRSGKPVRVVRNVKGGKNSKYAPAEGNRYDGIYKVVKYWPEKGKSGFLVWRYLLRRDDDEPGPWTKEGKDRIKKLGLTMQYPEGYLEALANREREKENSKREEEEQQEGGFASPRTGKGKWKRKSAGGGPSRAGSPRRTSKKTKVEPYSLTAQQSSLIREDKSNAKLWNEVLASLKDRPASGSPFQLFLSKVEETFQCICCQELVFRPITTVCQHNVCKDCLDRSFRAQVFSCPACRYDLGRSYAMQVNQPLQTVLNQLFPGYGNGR
LEDGF integ inh: blockers of LEDGF/p75-dependent integrase strand transfer – biochemical, TR-FRET, high throughput, primary screen; 370,000 tested, 0.64% active; TR-FRET IN-LEDGF/p75 DNA integration, Eu/Cy5; inhibition, % at 3.7 µM; HIV-1 integrase (with human LEDGF/p75);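 active means inhibition above the screen-wide mean plus 3 SD, cut at about 13% in these data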;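 further: signal is the Cy5 over europium emission ratio at 671 and 618 nm; 0% = plate median of compound wells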
MBD2 DNA inh: inhibitors of MBD2 binding to methylated DNA, primary screen, biochemical, TR-FRET, DNA-binding domain, human | Methyl-CpG-binding domain protein 2 (Homo sapiens), Q9UBB5 | MBD2 binding to methylated oligonucleotide | inhibition, % at 4.4 µM | 370,000 tested, 0.31% active | AID 686964, 2013; in the data active means inhibition above about 13%
PRMT1 confirm: PRMT1 methyltransferase inhibitors, confirmation, biochemical, fluorescence polarization, triplicate. shares compounds with PRMT1 inh. recombinant His-PRMT1, activity-based probe fluorescence polarization. inhibition, % at 2.79 µM. 3,300 tested, 42% active. AID 687036, 2013;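 active means mean inhibition across replicates above the hit cutoff derived for the earlier primary screen, cut at about 22% in these data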
The depositor's hits bear a star; x = no result given.

SMILES	PRMT1 inh	UHRF1 MBD2 ctr	LEDGF integ inh	MBD2 DNA inh	PRMT1 confirm
O=C(Nc1ccc(OCC(=O)N2CCOCC2)cc1)Nc1cccc2ccccc12	0	0	-2	-5	x
O=C(/C=C/[C@H]1O[C@@H](n2ccc(=O)[nH]c2=O)[C@H](O)[C@@H]1O)N1CCN(Cc2ccc(F)cc2)CC1	-2	2	2	-1	x
CC(C)OC(=O)c1sc2nc(-c3ccccc3)ccc2c1N	10	2	-3	0	x
Cc1ccc(N2C(=O)C3C4C=CC(CNC(=S)N5CCN(c6cccc(C)c6)C(C)C5)(O4)C3C2=O)cc1 (configuration not stated)	37*	-2	4	-8	32*
COc1ccc2ccccc2c1C=NN1CCCCC1	1	-2	2	-5	x
CCN(CC)S(=O)(=O)c1cccc(C(=O)Nc2cc(C)nn2-c2ccccc2)c1	3	4	2	7	x
O=C1Nc2ccccc2S/C1=C/NCc1ccccc1Cl	20	-3	0	-1	x
CCCN1C(=O)c2cccc3c(N4CCCCC4)ccc(c23)C1=O	84*	-16	3	3	51*
COC(=O)CCn1nc(-c2ccc(C)cc2)c2ccccc2c1=O	5	2	-2	0	x
CCOc1ccc(C(=O)NN2C(=O)C3C4C=CC(O4)C3C2=O)cc1 (configuration not stated)	53*	2	0	-1	6
O=C(O)c1cc(N2N=C(C(F)(F)F)/C(=C/C=C/c3ccco3)C2=O)ccc1Cl	70*	97*	82*	108*	54*
CCOC(=O)C1CCCN(C2CC(=O)N(c3cccc(C(F)(F)F)c3)C2=O)C1 (configuration not stated)	26*	2	4	1	25*
Cc1cccc(NC(=O)CN2C(=O)N/C(=C\c3ccc(-c4cccc(C(=O)O)c4)o3)C2=O)c1	27*	6	5	2	11
COC(=O)C1=C(C)NC(C)=C(C(=O)OCC(C)C)C1c1ccccc1[N+](=O)[O-] (configuration not stated)	25*	-2	2	-1	18
CCOC(=O)N(C)OC(=O)Nc1ccc(Cl)c(Cl)c1	35*	2	2	3	36*
O=C1CCCN1CCC1CCN(C2CC(=O)N(c3ccc(F)cc3)C2=O)CC1 (configuration not stated)	48*	0	-1	-2	7
c1ccc2c(c1)Nc1nccnc1S2	49*	-5	-2	-1	47*
O=C(c1cc(COc2ccc(F)cc2Cl)on1)N(CCO)Cc1cccs1	0	6	1	7	x
Nc1cccn2c(-c3ccc(Cl)cc3)cnc12	42*	-6	-2	-2	-1
Cc1ccc(S(=O)(=O)N/N=C/c2ccccc2O)cc1	-2	-4	5	-3	x
Nc1ncnc(Sc2ncccn2)c1[N+](=O)[O-]	53*	-4	2	-3	16
C=CS(=O)(=O)c1sc(Cl)c(N2CCOCC2)c1[N+](=O)[O-]	68*	4	-2	-1	82*
COC(=O)c1ccccc1S(=O)(=O)N(Cc1ccco1)Cc1cc2cc(OC)ccc2[nH]c1=O	30*	-3	3	-3	-2
Cc1ccc2nc(SCC(=O)Nc3ccc4c(c3)OCO4)nc(=O)n2c1	0	-3	1	4	x
COc1ccc(N/C=C2/Sc3ccccc3NC2=O)cc1	33*	3	-1	2	30*
CC(=O)Nc1cc(-c2ccccc2)cn2c(-c3ccc(F)c(Cl)c3)cnc12	-1	-4	-1	3	x
O=c1c2ccccc2sn1-c1cccc(Cl)c1	82*	1	1	1	84*
